We go through 27 compounds from PubChem BioAssay (NCATS).

Results filed as inconclusive are left out. The source made the active and inactive calls. Unless noted, the call rests on the fitted dose curve; in most records, active means well fitted curve in the direction sought with a large enough effect; inconclusive means small, poorly fitted or top-dose-only effect, or another doubt; inactive means no such curve, though single readings can be large; an effect the other way counts as inactive or inconclusive. Peptide text beside a SMILES is read from it.

Test [1] in a line: S16 Schwann cell viability assay (CellTiter-Glo assay) (AID 624031). Further: nearly all actives have a fitted effect of over 70% in size. The settings on record: S16 rat Schwann cells viability, 24 h; series mostly up to 57.5 µM. The method in brief:
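CellTiter-Glo ATP luminescence counter-screen in untransfected S16 rat Schwann cells, 24h compound exposure at 37 degree Celsius after overnight seeding (500-750 cells/well); response scaled between cell-free wells and DMSO (0% activity), curves classed by r2 and magnitude.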
(In general: In ATP-based viability assays light output follows the ATP content of the culture.)

Test [2] can be described thus: S16 Schwann cell PMP22 intronic element firefly luciferase assay (AID 624032). Further: nearly all actives have a fitted effect of over 30% in size. To be noted: S16 rat Schwann cells, PMP22 element FLuc, 24 h; series mostly up to 57.5 µM. The method in brief:
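Rat S16 Schwann cells stably carrying a PMP22 intronic element-driven Fluc reporter were seeded overnight, then exposed to compounds for 24 h at 37 °C. Luminescence was normalized to PTC124 (positive control) and DMSO (0% activity).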

Test [3] in a line: S16 Schwann cell PMP22 intronic element beta-lactamase assay (AID 624044; calls by dose curve; further: nearly all actives have a fitted effect of over 15% in size). The settings on record: S16 rat Schwann cells, PMP22 element beta-lactamase FRET, 24 h; series mostly up to 38.3 µM. The method in brief:
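Beta-lactamase reporter under a PMP22 intronic regulatory element in stable S16 rat Schwann cells; 24 h compound exposure. 460 nm blue signal normalized between DMSO (0%) and potassium clavulanate, with 535 nm FRET tracking viability; curves classed by r2 and response.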
Potency means the concentration at half of the fitted maximal effect.

For the compound `CO[C@H](C(=O)[C@@H](O)[C@@H](C)O)C1Cc2cc3cc(O[C@H]4C[C@@H](O[C@H]5C[C@@H](O)[C@H](O)[C@@H](C)O5)[C@@H](O)[C@@H](C)O4)c(C)c(O)c3c(O)c2C(=O)[C@H]1O[C@H]1C[C@@H](O[C@H]2C[C@@H](O[C@H]3C[C@](C)(O)[C@H](O)[C@@H](C)O3)[C@H](O)[C@@H](C)O2)[C@H](O)[C@@H](C)O1` (stereo not given in full), the Potency entry in test [1] and in test [2] was “inactive” throughout. In test [3], the Potency is 22.4 µM (active).
As for `IC(I)I`, the Potency entry in test [1], in test [2] and in test [3] was “inactive” in each case.
In the case of `Nc1c(N=Nc2ccc(-c3ccc(N=Nc4cc(S(=O)(=O)O)c5ccccc5c4N)cc3)cc2)cc(S(=O)(=O)O)c2ccccc12`, the Potency entry in test [1] and in test [3] was “inactive” in each case.
For `CC1=CCC(C(C)(C)O)CC1` (stereo not given), the Potency result in test [1], in test [2] and in test [3] was “inactive” in each case.
As to `COC(=O)[C@H]1[C@H]2C[C@@H]3c4[nH]c5ccccc5c4CCN3C[C@H]2C[C@@H](OC(=O)c2cc(OC)c(OC)c(OC)c2)[C@@H]1OC`, the Potency is 5.1 µM (active) in test [1], 0.907 µM (active) in test [2] and 3.98 µM (active) in test [3].
For `C[C@H]1C[C@H]2[C@@H]3CCC4=CC(=O)C=C[C@]4(C)[C@@]3(F)[C@@H](O)C[C@]2(C)[C@@]1(O)C(=O)CO` the same measures were “inactive”, “inactive” and “inactive”.
Taken in the same sequence, the figures for `O=C(O)CN(CCN(CC(=O)O)CC(=O)O)CC(=O)O` were “inactive”, “inactive” and “inactive”.
Turning to `CCOC(C)=O`, the Potency entry in test [1], in test [2] and in test [3] was “inactive” in each case.
As to `CCCC(=O)Nc1ncnc2c1ncn2C1OC2COP(=O)(O)OC2C1OC(=O)CCC` (stereo not given), the Potency result in test [1] and in test [3] was “inactive” throughout. Moreover, the Potency in test [2] was 5.73 µM (active).
Consider `CC(Cc1ccc(O)c(O)c1)C(C)Cc1ccc(O)c(O)c1` (stereo not given), for which, in test [1], the Potency result is “inactive”. The Potency in test [2] was 8.09 µM (active); in test [3], 22.4 µM (active).
Taken in the same sequence, the figures for `Cc1c(C)c2c(c(C)c1O)CC[C@@](C)(CCC[C@H](C)CCC[C@H](C)CCCC(C)C)O2` were “inactive”, “inactive” and “inactive”.
On to `CC(=O)Oc1c(C)cc(OCC(O)CNC(C)C)c(C)c1C` (stereo not given), for which the Potency result in test [1], in test [2] and in test [3] was “inactive” in each case.
For `CC1=C(/C=C/C(C)=C/C=C/C(C)=C/C=C/C=C(C)/C=C/C=C(C)/C=C/C2=C(C)C(=O)CCC2(C)C)C(C)(C)CCC1=O`, the Potency result in test [1], in test [2] and in test [3] was “inactive” in each case.
For `Oc1cc(O)c2c(c1)OC(c1ccc(O)c(O)c1)C(O)C2` (stereo not given), the Potency entry in test [1], in test [2] and in test [3] was “inactive” throughout.
For the compound `C#CCOc1ccc2c(C)cc(=O)oc2c1`, the Potency result in test [1], in test [2] and in test [3] was “inactive” in each case.
As to `CC1(C)S[C@@H]2[C@H](NC(=O)[C@@H](NC(=O)N3CCNC3=O)c3ccccc3)C(=O)N2[C@H]1C(=O)O`, the Potency entry in test [1], in test [2] and in test [3] was “inactive” throughout.
As to `CCCCC(C)(O)C/C=C/[C@H]1[C@H](O)CC(=O)[C@@H]1CCCCCCC(=O)OC` (stereo not given in full), the Potency entry in test [1] and in test [3] was “inactive” in each case. Besides, the Potency in test [2] is 0.181 µM (active).
Turning to `Nc1c(Br)cc(Br)cc1CNC1CCC(O)CC1` (stereo not given), the Potency entry in test [1], in test [2] and in test [3] was “inactive” each time.
Consider `CCC(=O)NCCC1CCc2ccc3c(c21)CCO3` (stereo not given), for which the Potency entry in test [1], in test [2] and in test [3] was “inactive” in each case.
Take `COC(C(=O)C(O)C(C)O)C1Cc2cc3cc(OC4CC(OC5CC(O)C(O)C(C)O5)C(O)C(C)O4)c(C)c(O)c3c(O)c2C(=O)C1OC1CC(OC2CC(OC3CC(C)(O)C(O)C(C)O3)C(O)C(C)O2)C(O)C(C)O1` (stereo not given): the Potency result in test [1] and in test [2] was “inactive” in each case. In addition, the Potency in test [3] is 22.4 µM (active).
For `Cc1c(C)c2c(c(C)c1O)CC[C@@](C)(CCC[C@@H](C)CCC[C@@H](C)CCCC(C)C)O2`, the Potency result in test [1], in test [2] and in test [3] was “inactive” in each case.
Regarding `CCCCC(=O)O[C@]1(C(=O)CO)[C@H](C)C[C@H]2[C@@H]3CCC4=CC(=O)C=C[C@]4(C)[C@@]3(F)[C@@H](O)C[C@@]21C`, the Potency entry in test [1], in test [2] and in test [3] was “inactive” each time.
On to `CCCCCCCC/C=C\CCCCCCCC(=O)O`, for which the Potency result in test [1] and in test [3] was “inactive” each time.
With `CC(=O)N[C@@H](CC(=O)O)C(=O)N[C@@H](CCC(=O)O)C(=O)O` (Ac-Asp-Glu-OH), the Potency result in test [1], in test [2] and in test [3] was “inactive” in each case.
For the compound `CN1C(=O)CN2CCc3ccccc3C2c2cc(Cl)ccc21` (stereo not given), the Potency entry in test [1], in test [2] and in test [3] was “inactive” each time.
For `CC(C)N=c1cc2n(-c3ccc(Cl)cc3)c3ccccc3nc-2cc1Nc1ccc(Cl)cc1`, the Potency result in test [1] is “inactive”.
Consider `O=C(O)c1cc(=O)c2c3nc4ccccc4oc-3cc(=O)c2[nH]1`, for which the Potency in test [1] was 36.1 µM (active).
